Compounds without any hit were thinned out: in the full panel of roughly 83,000, 20% have a hit.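 The endpoint reported here, percent growth, reads 100 for growth as untreated, 0 for no net growth and -100 for all cells dead.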 Unmarked numbers belong to inactive results. Active and inactive are the calls of the source. Rule for the calls: active = growth percent below 10; inactive = the rest.
Each compound was assayed on MDA-MB-468 breast (assay: NCI-60 one-dose screen, 48 h (100 = growth as untreated, 0 = no growth, -100 = all killed)). Conditions: 10 µM unless noted.
`C=CCn1c(SCC(=O)Nc2cccc(C(=O)/C=C/c3ccc(Cl)cc3)c2)nc2ccccc2c1=O` was tested, and the growth was 107%. Compound `COCCNC(=O)Cc1cc(-c2ccc(Cl)cc2)n(-c2ccccc2)c1C` has a growth of 73%. With `COC1CC(O)C2=C(CC3C(/C(C)=C\CC=C(C)C)CCC3(C)O2)C1=O` (stereo not given) the growth was 109%. `COc1ccc(C(=O)Nc2cccc(C3CC(=O)c4c(cc(OC)c(OC)c4OC)O3)c2)cc1` (stereo not given) was tested, and the growth was -2.79% (active). `COc1cc(/C(C#N)=C/c2ccc3c(c2OC)OCO3)cc2c1OCO2` was tested, and the growth was 9.19% (active). In the case of `COc1cc(/C=N/Nc2ccnc3cc(Cl)ccc23)cc(OC)c1O`, the growth is reported as -72.1% (active). With `NS(=O)(=O)c1ccc(Br)cc1` the growth was 102%. `Nc1c(C(=O)c2ccc(F)cc2)sc2nc3c(cc12)CCCC3` showed a growth of 59.9%. `Cn1cc(-c2ccc3occ(-c4cccc(-c5ccncc5)c4)c3n2)cn1` was tested, and the growth was 4.07% (active). `Cc1nn(-c2ccccc2)c2nc3c(nc12)C(=O)CCC3` showed a growth of 88.3%. In the case of `COc1ccc(-c2cnc(-c3ccc(Cl)cc3)[nH]2)cc1OC`, the growth is reported as 84.7%. Work on `O=c1cc(-c2ccccc2)oc2cc(OCc3cn(Cc4ccc(F)cc4)nn3)cc(O)c12` yielded a growth of 53.9% [100 µM]. In the case of `COc1cc(NC(C)CCCNC(C)C)c2ncccc2c1OC` (stereo not given), the growth is reported as 32.8%. `CCN(CC)CCOc1cccc2c1C(=O)c1ccccc1C2=O` gave a growth of 91.4%. `O=C(NO)c1ccc(NCc2csc3ccccc23)cc1` showed a growth of 76.9%. Work on `O=C(CO[N+](=O)[O-])Nc1ccc(C(=O)/C=C/c2ccc3c(c2)OCO3)cc1` yielded a growth of 91.9%. `CCOC(=O)c1ccncc1` showed a growth of 89.1%. In the case of `O=C(COc1ccc(-c2nc3cc(Cl)c(Cl)cc3[nH]2)cc1)N=Nc1c(O)[nH]c2ccc(Cl)cc12`, the growth is reported as 68.5%. With `NC(=O)c1cc(I)ccc1NC(=O)/C=C/c1ccccc1Cl` the growth was 17.3%. `COc1ccc2c(OCc3nnc4ccc(-c5ccccc5)nn34)ccnc2c1` gave a growth of 97.2% [2.5 µM]. Compound `Nc1nc(-c2ccccc2)nc(N)c1N=O` has a growth of 72.4%. For `O=C1CC(C(F)(F)F)=NN1C(=O)c1nn(-c2ccc(Cl)cc2)cc1O`, the growth was 116%. `COc1ccc(-c2nc(NCCO)[nH]c(=O)c2C#N)cc1` was tested, and the growth was 112%. Compound `CCOC(=O)c1cc(C(=O)c2cc(OC)cc(OC)c2)n2nc(C)ccc12` has a growth of 29.8%. With `CNC(=O)Cc1nc(-c2cccc(NS(=O)(=O)c3c(F)cccc3F)c2F)c(-c2ccnc(Nc3ccccc3)n2)s1` the growth was 104%. `C=CCOC(=O)C1=C(C)NC2=C(C(=O)CCC2)C1c1ccc(F)cc1` (stereo not given) showed a growth of 92.3%. Compound `CN(C)CCC=C1c2ccccc2C(C)(C)c2ccccc21` has a growth of 56.6%. `O=C(CN1C(=O)S/C(=C\c2ccccc2)C1=O)Nc1ccc(C(=O)/C=C/c2cc3ccccc3nc2Cl)cc1` was tested, and the growth was 63.1%. `N#CCCN=Nc1c(O)[nH]c2ccc(F)cc12` gave a growth of 98.9%. `CC(=O)N/C(=C1/OC(C(O)C(O)C(O)CO)CN1C)[P+](c1ccccc1)(c1ccccc1)c1ccccc1` (stereo not given) showed a growth of 106%. `Nc1ccc(Br)cn1` showed a growth of 93.6%. `COc1cc(C(=O)/C=C/c2c(-c3ccc(F)cc3)nc3sccn23)cc(OC)c1OC` showed a growth of 12.8%. `N/C(=N\C(N)=N\c1nc2ccccc2s1)c1ccc2ccccc2c1` was tested, and the growth was 109%. Compound `CSc1nnc(-c2cc3c([nH]c4ccccc43)c(-c3cccc(O)c3)n2)n1-c1ccccc1` has a growth of 33.4%. For `O=C(NCc1ccccc1)/C(=C/c1ccccc1)NC(=O)c1ccccc1`, the growth was 93.9%. In the case of `CN1CCN(CCCNC(=O)c2c3c(n4ccccc24)C(=O)c2ncccc2C3=O)CC1`, the growth is reported as -59.9% (active). `O=[N+]([O-])c1ccccc1Sc1ccccc1[N+](=O)[O-]` gave a growth of 92.1%. For `C=C1C(=O)O[C@H]2[C@H]1CC/C(CNC(=O)/C=C/c1ccc(Br)cc1)=C\CC[C@@]1(C)O[C@@H]21`, the growth was -58.5% (active). For `COc1ccc(N2CCN(c3nc(-c4cc(OC)c(OC)c(OC)c4)nc4ccccc34)CC2)cc1`, the growth was 76.2%. With `N#C/C(=C\c1ccc(-c2cccc(C(F)(F)F)c2)o1)c1ccccc1` the growth was 23.4%.
